A short description of assay [1]: compounds altering viability of human ES cells (AID 493140).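 Note: cells exposed to compounds for four days before counting.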 The following applies: human embryonic stem cell survival screen; stronger effect = higher value.
A short description of assay [2]: stimulators of insulin release from INS-1E, primary screen, cell-based, 5 mM glucose, NPC library (AID 1117329;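 active = compound raises insulin release from rat beta cells at 5 mM glucose, no numeric limit stated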). The following applies: rat INS-1E insulin secretion, at 10 µM, stronger effect = higher value.
Assay [3] is described as follows: growth inhibition of GSK3B-pretreated HCT116 cells – cell-based, CellTiter-Glo, 0.2 to 20 µM (AID 1117336;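 active = compounds lowering colon cancer cell viability after pretreatment blocking the GSK3B kinase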). The following applies: HCT116 viability after GSK3B inhibitor, at 20 µM, stronger effect = higher value. On the technique in general: Cellular ATP, detected with luciferase, serves as a proxy for viable cell number.
Assay [4] in a line: inhibition of endothelial tube formation, primary screen, imaging, VEGF stimulated, CD31 staining, tube area, NPC library (AID 1117340;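 active = compound that reduces growth-factor-driven endothelial tube area in a mixed cell culture, no cutoff stated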). The following applies: VEGF-stimulated ADSC/ECFC co-culture, at 10 µM, stronger effect = higher value.
Assay [5] can be described thus: GLP1 release stimulators, primary, NCI-H716, NPC library (AID 1117341;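 active = compound raises GLP1 secretion from the human gut endocrine cells, with no numeric limit stated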). The following applies: NCI-H716 cells, at 10 µM, stronger effect = higher value.
Assay [6] can be described thus: HCT116 colon cancer cell growth inhibition, primary screen, CellTiter-Glo luminescence, NPC library (AID 1117342;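 active = compounds that lower survival of HCT116 colon cancer cells in the luminescence readout, no numeric limit stated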). Particulars: at 20 µM (top of the series).
The nature of assay [7]: reduced SW480 viability measured with CellTiter-Glo, NPC library, primary (AID 1117343;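 active = compounds that lower viability of the colon cancer cells in the luminescence readout, with no numeric limit stated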). The following applies: CellTiter-Glo luminescence; at 20 µM (top of the series) unless noted.
Assay [8] in a line: NPC library primary testing for decreased DLD-1 cell viability via CellTiter-Glo (AID 1117346;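 active = compounds that lower survival of DLD-1 colon cancer cells in the luminescence readout, no cutoff given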). The following applies: DLD-1 viability, CellTiter-Glo luminescence; at 20 µM (top of the series).
For assay [9], the target named is 6-phosphogluconate dehydrogenase, decarboxylating (Homo sapiens) (UniProt P52209). Description: inhibition of human phosphogluconate dehydrogenase – biochemical, recombinant enzyme, NADPH absorbance, primary screen (AID 1159550;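 active = at least 20% inhibition of 6-phosphogluconate dehydrogenase activity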). The following applies: recombinant 6PGD, NADPH absorbance 341 nm; at 10 µM; stronger effect = higher value.
Assay [10] in a line: modulation of C. elegans fzo-1 (AID 1259413).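 Note: fzo-1 mutant C. elegans worms in liquid wells.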 The following applies: C. elegans fzo-1 modulator screen, mean read-out; stronger effect = higher value.
Assay [11] in a line: EMT-state selective cytotoxicity in co-culture – imaging, PC-3E GFP, TEM4-18 mCherry, primary screen (AID 1345086;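 active = compounds killing one labelled cell type while sparing the other, by normalised counts and ratio limits, not self-fluorescent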;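 for all read-outs here: cells exposed to compound for 72 h before imaging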;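 for red/green cell ratio (normalised): normalised mesenchymal count divided by normalised epithelial count so high means epithelial killing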). The following applies: PC-3E GFP / TEM4-18 mCherry co-culture, imaging cell counts, at 1 µM; for red/green cell ratio (normalised): actives lie on both sides, counts scaled to control wells, 1 = unselective.
Assay [12] in a line: MELAS cybrid and Rieske KO viability enhancers – cell-based, MELAS cybrids, Rieske KO mouse fibroblasts, CellTiter-Glo, primary screen (AID 1508586;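 active = mean z-score across replicates of 1.96 or higher in either the MELAS or the Rieske mutant cell line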;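 note: z relative to plate mean and SD of compound and empty wells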). The following applies: low glucose.
For assay [13], the target named is NAD(+) hydrolase SARM1 (Homo sapiens) (UniProt Q6SZW1). Description: blocking NAD cleavage by SARM1 SAM-TIR – cell lysate, NAD-Glo luminescence (AID 1508614;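 active = compound whose remaining NAD level is above about 45 nM, limit read from the data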;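 note: higher remaining NAD means stronger inhibition of SARM1 NADase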). Particulars: SAM-TIR HEK293T lysate NADase, at 1 µM, stronger effect = higher value.
The target of assay [14] is Mitogen-activated protein kinase 7 (Homo sapiens) (UniProt Q13164). Description: Gal4-ERK5 driven luciferase induction – cell-based, HTS, primary screen (AID 1508626;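 active = luciferase signal above three times the same-plate solvent-only control wells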;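 note: luciferase driven by Gal4-ERK5 fusion binding five Gal4 sites before minimal TATA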). The following applies: HeLa Gal4-ERK5 transactivation, 18 h, at 5 µM, stronger effect = higher value.
Assay [15] can be described thus: galactose survival enhancers in mitochondrial complex I cybrids – cell-based, galactose medium, ATP luminescence, primary screen (AID 1645843;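 active = z-score of at least 1.8 in each of two replicates, scored against plate mean and spread of sample wells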;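 note: positive z means more ATP and so rescue of galactose-driven cybrid death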). Particulars: complex I mutant cybrid cells, 72 h, stronger effect = higher value.
Assay [16] is described as follows: growth inhibition, single agents and combos, ICB984, cell-based, cisplatin or BGB combos, synergistic combos for chromothripsis tumors (AID 1671451).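 Note: cells exposed for 96 hours before readout; 0% = vehicle DMSO and 100% = killing by high DMSO.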 The following applies: ICB984 medulloblastoma cells, drug combinations, stronger effect = higher value.
Setting [17] is: measured here: epithelial PC-3E GFP cell survival.
The mark [18] stands for this setting: measured here: mesenchymal TEM4-18 mCherry cell survival.
The mark [19] stands for this setting: MELAS cybrid survival, CellTiter-Glo 48 h, stronger effect = higher value.
Setting [20] is: Rieske KO mouse fibroblast survival, CellTiter-Glo 72 h.

Several values for one entry are separate records, joined by “and”; a condition that tells them apart may be missing. Identical values can stand only once. Activity calls are given as the source filed them. Unless noted, the rule behind the calls is not given here.

6-phosphogluconate dehydrogenase, decarboxylating (Homo sapiens), sequence (P52209 whole entry, looked up): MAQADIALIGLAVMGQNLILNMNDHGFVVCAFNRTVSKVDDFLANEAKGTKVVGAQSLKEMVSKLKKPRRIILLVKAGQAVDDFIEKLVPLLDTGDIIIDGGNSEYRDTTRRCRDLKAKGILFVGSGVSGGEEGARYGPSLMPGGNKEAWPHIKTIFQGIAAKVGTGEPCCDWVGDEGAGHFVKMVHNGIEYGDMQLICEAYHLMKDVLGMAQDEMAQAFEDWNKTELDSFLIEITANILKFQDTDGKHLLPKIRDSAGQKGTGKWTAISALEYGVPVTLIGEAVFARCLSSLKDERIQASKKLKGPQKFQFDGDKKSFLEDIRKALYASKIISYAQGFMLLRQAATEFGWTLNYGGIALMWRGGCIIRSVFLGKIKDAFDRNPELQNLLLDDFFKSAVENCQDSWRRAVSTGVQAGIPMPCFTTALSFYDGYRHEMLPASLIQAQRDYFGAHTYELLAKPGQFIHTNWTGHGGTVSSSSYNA
NAD(+) hydrolase SARM1 (Homo sapiens), sequence (Q6SZW1 whole entry, looked up, the tested form may be a part): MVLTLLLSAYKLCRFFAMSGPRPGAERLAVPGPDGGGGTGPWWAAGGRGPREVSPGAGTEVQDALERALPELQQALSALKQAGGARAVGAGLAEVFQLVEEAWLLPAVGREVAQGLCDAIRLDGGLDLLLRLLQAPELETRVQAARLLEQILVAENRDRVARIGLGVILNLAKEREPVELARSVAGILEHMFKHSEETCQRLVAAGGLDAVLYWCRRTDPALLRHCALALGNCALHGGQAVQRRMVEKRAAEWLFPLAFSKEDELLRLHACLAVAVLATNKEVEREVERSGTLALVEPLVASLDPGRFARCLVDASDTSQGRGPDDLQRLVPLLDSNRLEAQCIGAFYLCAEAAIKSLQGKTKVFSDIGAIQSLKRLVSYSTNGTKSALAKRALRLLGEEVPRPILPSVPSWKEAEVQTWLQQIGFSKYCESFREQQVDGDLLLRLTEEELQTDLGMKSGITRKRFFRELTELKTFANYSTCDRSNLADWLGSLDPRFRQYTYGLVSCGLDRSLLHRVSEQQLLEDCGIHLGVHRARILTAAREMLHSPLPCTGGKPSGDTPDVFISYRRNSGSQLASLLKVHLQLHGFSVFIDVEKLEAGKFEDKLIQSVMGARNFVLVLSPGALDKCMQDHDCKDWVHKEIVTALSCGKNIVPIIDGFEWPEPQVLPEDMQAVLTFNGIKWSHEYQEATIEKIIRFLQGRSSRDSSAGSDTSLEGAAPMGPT
Mitogen-activated protein kinase 7 (Homo sapiens), sequence (Q13164 whole entry, looked up, the tested form may be a part): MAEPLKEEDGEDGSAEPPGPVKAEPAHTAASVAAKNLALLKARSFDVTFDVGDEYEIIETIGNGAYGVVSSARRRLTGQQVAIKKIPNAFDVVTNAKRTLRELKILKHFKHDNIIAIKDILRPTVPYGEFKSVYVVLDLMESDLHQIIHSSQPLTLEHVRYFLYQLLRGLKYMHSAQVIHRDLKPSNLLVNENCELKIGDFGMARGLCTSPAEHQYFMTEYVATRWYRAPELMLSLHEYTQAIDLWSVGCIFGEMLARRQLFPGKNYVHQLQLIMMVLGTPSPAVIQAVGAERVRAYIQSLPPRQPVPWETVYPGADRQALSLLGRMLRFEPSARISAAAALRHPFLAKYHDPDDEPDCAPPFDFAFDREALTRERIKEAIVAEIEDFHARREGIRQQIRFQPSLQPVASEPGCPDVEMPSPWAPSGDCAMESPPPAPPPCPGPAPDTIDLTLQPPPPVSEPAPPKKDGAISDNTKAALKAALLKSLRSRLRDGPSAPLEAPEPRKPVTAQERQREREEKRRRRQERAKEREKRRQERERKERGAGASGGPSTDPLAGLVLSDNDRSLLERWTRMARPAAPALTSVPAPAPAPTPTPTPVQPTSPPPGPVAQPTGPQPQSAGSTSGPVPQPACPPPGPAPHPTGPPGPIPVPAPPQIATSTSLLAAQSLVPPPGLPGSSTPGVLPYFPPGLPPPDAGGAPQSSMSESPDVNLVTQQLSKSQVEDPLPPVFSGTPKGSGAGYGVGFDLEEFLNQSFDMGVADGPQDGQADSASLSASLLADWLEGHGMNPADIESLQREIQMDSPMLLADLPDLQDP

Consider `CCCC(=O)Nc1ccc(OCC(O)CNC(C)C)c(C(C)=O)c1` (stereo unspecified), for which the survival in [1] was 12.1 (inactive). The insulin secretion stimulation in assay [2] is 0.7% (inactive). Besides, in assay [3], the viability decrease was -32% (inactive). In addition, in assay [4], the tube area decrease is 13.3% (inactive). The GLP1 secretion stimulation in assay [5] was 0.9% (inactive). Moreover, the inhibition of viability in assay [6] is 2.87% (inactive). The viability decrease (inhibition) is 15.1% (inactive) in assay [7] and -8.8% (inactive) in assay [8]. The inhibition in assay [9] was 5.09% (inactive). Further, the mean signal in assay [10] is 238 (inactive). In assay [11], the red/green cell ratio (normalised) is 0.87 (inactive). In addition, the values for the normalised cell number in [11] (setting [17]) and in assay [11] (setting [18]) were 1.07 and 0.93, respectively. In addition, the z-score in assay [12] (setting [19]) was -0.162 (inactive) and 0.587 (inactive); in assay [12] (setting [20]), -0.138 and 0.913; in assay [15] it was 1.51 (inactive). Moreover, in [13], the remaining NAD was 10 nM (inactive). Besides, in assay [14], the luciferase signal is 60 AU (inactive).
With `CCn1cc(C(=O)O)c(=O)c2ccc(C)nc21`, the survival in assay [1] was 18 (inactive). In assay [2], the insulin secretion stimulation was -1.7% (inactive). For the same compound, the viability decrease in assay [3] was 10.1% (inactive). The tube area decrease in assay [4] is 2% (inactive). Further, in assay [5], the GLP1 secretion stimulation was 3.3% (inactive). Also, the inhibition of viability in [6] is 10.9% (inactive). Besides, the figures for the viability decrease (inhibition) in assay [7] and in assay [8] were 30.9% (inactive) and -0.43% (inactive), respectively. The inhibition is -7.36% (inactive) in [9]; 7.03% and -21.5% in assay [16] (BGB IC20 combo, at 0.005 µM); -26.9% and -29.6% in assay [16] (BGB IC40 combo, at 0.005 µM); -0.123% and -9.89% in assay [16] (BGB IC40 combo, at 0.05 µM); -22.6% (inactive) and -21.9% (inactive) in assay [16] (at 0.5 µM); -0.123% and -9.89% in [16] (cisplatin combo, at 0.05 µM). The inhibition is -52.2% and -39.7% in assay [16] (cisplatin combo, at 0.5 µM); -11.7% and -29.5% in assay [16] (cisplatin combo, at 5 µM); -3.29% and -15.7% in assay [16] (measured here: 5 uM single agent, at 5 µM). Also, in [10], the mean signal was 268 (inactive). Moreover, the red/green cell ratio (normalised) in [11] was 0.88 (inactive). In addition, the figures for the normalised cell number in [11] (setting [17]) and in assay [11] (setting [18]) were 1.09 and 0.97, respectively. The remaining NAD in assay [13] is 10 nM (inactive). In addition, the luciferase signal in [14] was 44 AU (inactive).
Consider `COC(=O)C1=C(C)NC(C)=C(C(=O)OC)C1c1ccccc1[N+](=O)[O-]`, for which the survival in [1] was 26.5 (inactive). Also, the insulin secretion stimulation in [2] was 11.4% (inactive). The viability decrease in assay [3] is 77.9% (active). The tube area decrease in [4] is 1.2% (inactive). The GLP1 secretion stimulation in [5] is 4.4% (inactive). Also, in [6], the inhibition of viability was 58.7% (active). For the same compound, the viability decrease (inhibition) in assay [7] is 136% (active); in assay [8], 93.1% (active). In addition, the inhibition in assay [9] is -13.6% (inactive). Further, the mean signal in [10] is 242 (inactive). For the same compound, the red/green cell ratio (normalised) in assay [11] is 0.87 (inactive). Moreover, the results for the normalised cell number in assay [11] (setting [17]) and in assay [11] (setting [18]) were 1.03 and 0.9, respectively. Moreover, the z-score in assay [12] (setting [19]) was -0.44 (inactive) and 1.42 (inactive) and -0.699 (inactive); in assay [12] (setting [20]) it was 0.0615 and 0.566 and -0.497. The remaining NAD in [13] is 10 nM (inactive). The luciferase signal in assay [14] is 52 AU (inactive).
On to `COc1c2occc2cc2ccc(=O)oc12`, for which the survival in assay [1] is 5.42 (inactive). For the same compound, the insulin secretion stimulation in assay [2] was 1.9% (inactive). The viability decrease in [3] is -33.7% (inactive). The tube area decrease in [4] was 3.8% (inactive). The GLP1 secretion stimulation in assay [5] was 2% (inactive). Besides, the inhibition of viability in [6] was 8.3% (inactive). Moreover, the viability decrease (inhibition) was 26.9% (inactive) in assay [7] and 8.4% (inactive) in assay [8]. For the same compound, in assay [9], the inhibition was 3.81% (inactive). In [10], the mean signal is 248 (inactive). Besides, the red/green cell ratio (normalised) in assay [11] was 1.15 (inactive). The normalised cell number in assay [11] (setting [17]) came to 0.84; in [11] (setting [18]), 0.96. Also, the z-score in assay [12] (setting [19]) was -0.203 (inactive); in assay [12] (setting [20]), -0.0388; in [15], 0.975 (inactive). Besides, the remaining NAD in assay [13] was 10 nM (inactive). In addition, the luciferase signal in [14] is 24 AU (inactive).

Broadly, the inhibition is the relative decrease from the control value, in per cent.

Values taken from PubChem BioAssay.
